# This excerpt belongs to a sample that is enriched for hits.
# TbPYK inhibitor – inhibitors of Trypanosoma brucei pyruvate kinase; Potency, µM (titrated, usually from 76.8 µM), actives largely listed as inhibitors; Q57TT1; TbPYK enzyme, Kinase-Glo Plus ATP luminescence, 45 min; AID 624173; actives 0.12% (n = 410,000); note: nearly all actives have a fitted effect of over 50% in size
#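 Quantitative HTS: titrated library compounds versus trypanosomal pyruvate kinase in TEA buffer (pH 7.2) containing KCl, MgCl2, BSA and Tween-20. Reactions were initiated with ADP, 130 uM final. Kinase-Glo Plus luminescence was read after 45 min at RT.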
# RE007 growth inh – less growth of the S. pombe RE007 Vpr strain; S. pombe RE007 Vpr strain, BacTiter-Glo ATP luminescence, 24 h; Potency, µM (top dose mostly 92.2 µM), hits mostly inhibitors; actives 0.21% (n = 360,000); active = well fitted falling curve with a large enough effect; inconclusive = small, poorly fitted or top-dose-only effect; inactive = no such curve, though single readings can be large or run the other way; note: nearly all actives have a fitted effect of over 50% in size
#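 Fission yeast strain RE007, carrying one chromosomally integrated HIV-1 vpr copy, was seeded at OD 0.01 in PMG+AL medium with 23 nL pinned compound. After 24 h at 30 °C and 99% humidity, viability was read by BacTiter-Glo luminescence.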
# LmPK inh – blocks Leishmania mexicana pyruvate kinase activity. Q27686. purified LmPK, Kinase-Glo ATP luminescence, 1 h. Potency, µM (highest dose often 57.5 µM), usual class: inhibitors. actives 0.37% (n = 290,000). AID 1721
#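 0.1 nM LmPK, 0.5 mM PEP, 0.1 mM ADP; 50 mM imidazole pH 7.2, 7 mM MgCl2, 50 mM KCl; 1 h RT. Kinase-Glo luminescence readout, normalized to no-enzyme (full inhibition) and uninhibited wells.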
# Giardia FBPA inh – blocks Giardia fructose-bisphosphate aldolase activity; A8B2U2; purified Giardia FBPA; Potency, µM (doses to about 59.6 µM), usual class: inhibitors; actives 0.71% (n = 290,000); note: nearly all actives have a fitted effect of over 55% in size
# Target sequence (A8B2U2 whole entry, looked up): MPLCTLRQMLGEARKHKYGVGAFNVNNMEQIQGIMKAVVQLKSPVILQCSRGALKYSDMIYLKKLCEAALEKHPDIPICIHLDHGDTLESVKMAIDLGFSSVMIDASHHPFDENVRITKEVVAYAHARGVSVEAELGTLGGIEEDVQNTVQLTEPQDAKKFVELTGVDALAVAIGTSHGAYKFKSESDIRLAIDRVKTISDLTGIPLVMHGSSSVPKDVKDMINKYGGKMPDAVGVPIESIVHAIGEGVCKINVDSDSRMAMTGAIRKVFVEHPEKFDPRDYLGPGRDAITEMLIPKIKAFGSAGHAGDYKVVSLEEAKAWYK
#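 Giardia FBPA (40 nM reagent) was preincubated 10 min at RT with compound (up to 57.5 uM final), then substrate plus GAPDH/TPI/NAD/arsenate coupling system with diaphorase/resazurin was added; resorufin fluorescence (525/598 nm) was read after 20 min.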
# Shiga inhibitor – Shiga toxin inhibition. Vero cells, Shiga toxin protein synthesis inhibition reporter. inhibition, % at 38.7 µM. actives 9.2% (n = 290,000). AID 2315; in the data active = inhibition mostly above about 28%, no sharp cut-off; inactive = mostly below about 43%
# Cycloheximide cs – affects cycloheximide protein synthesis inhibition readout, counter-screen. actives 12% (n = 300,000). cell reporter, cycloheximide protein synthesis inhibition counterscreen. max response, %; in the data active = max response mostly above about 13%, no sharp cut-off; inactive = mostly below about 14%; note: read at 38.3 µM for the half of the compounds with a filed dose
# Hits are given with their value; 0 = inactive; ? = inconclusive; - = not tested or not shown; + = active, no number; [ ] = dose if it differs, or a comment. Unless noted, calls come from the whole dose curve; as a rule, active = well fitted curve in the direction sought with a large enough effect; inconclusive = small, poorly fitted or top-dose-only effect, or another doubt; inactive = no such curve, though single readings can be large; an effect the other way counts as inactive or inconclusive.
SMILES,TbPYK inhibitor,RE007 growth inh,LmPK inh,Giardia FBPA inh,Shiga inhibitor,Cycloheximide cs
Cc1cc(C)nc(SCC(=O)c2ccc(C)c(C)c2)n1,0,0,0,0,0,10.7
c1cc(-c2cnn3cc(-c4ccc(OCCN5CCCCC5)cc4)cnc23)ccn1,0,-,-,0,27,40
Cc1cn2c(=O)cc(COC(=O)COc3ccc(C)c(C)c3)nc2s1,0,-,-,-,-,-
Cc1ccc2nc(NC(=O)C3CCN(S(=O)(=O)c4cc([N+](=O)[O-])ccc4Cl)CC3)sc2c1,0,0,0,0,+,13
O=C(N/N=C/c1ccccn1)c1c[nH]c2ccccc12,0,0,0,?,65,49
Cc1cc(Cl)ccc1OCC(=O)N1C(C)CCCC1C (stereo unspecified),0,0,0,0,73.1,20.4
CO/N=C(/C(=O)N[C@@H]1C(=O)N2C(C(=O)O)=CCS[C@H]12)c1csc(N)n1,0,-,-,-,-,-
Cc1cc(=O)n2nc(N3CCCC(C(=O)NCCCN4C(C)CCCC4C)C3)sc2n1 (stereo unspecified),0,0,-,-,-,-
O=c1c2cc(NC(=S)NC3CCCC3)ccc2nc2n1CCCCC2,0,0,0,0,0,30
Nc1ncnc2c1ncn2[C@@H]1O[C@H](C(=O)N[C@@H](CO)Cc2ccccc2)[C@@H](O)[C@H]1O,0,0,-,-,-,-
COC(=O)C(C)Oc1ccc2c(c1)O/C(=C\c1ccco1)C2=O (stereo unspecified),0,0,0,0,71,37
Cc1cc(C)nc(CCNC(=O)C2CCC(=O)N(Cc3ccccc3F)C2)n1 (stereo unspecified),0,0,0,-,0,0
O=C(Nc1cccc(Cl)c1)c1cc(S(=O)(=O)N2CCOCC2)cs1,0,0,0,-,0,0
O=C(O)c1csc(N/N=C/c2ccc(Br)cc2)n1,0,0,0,0,0,0
CCc1nnc(NC(=O)C2Cc3ccccc3CN2S(=O)(=O)c2ccc(C)cc2)s1 (stereo unspecified),0,0,0,-,59.3,37.5
O=c1c2ccccc2cnn1Cc1ccc(Cl)c(Cl)c1,0,?,0,0,0,0
COc1ccccc1-c1nnc(SCCOc2ccccc2C)o1,0,-,-,-,-,-
c1ccc2sc(NC3=NCCN3)nc2c1,0,0,0,0,65,30
CC(C)CN(CCCNC(=O)c1cc(-c2ccc(Br)s2)nc2ccccc12)CC(C)C,0,-,-,-,-,-
Cc1nc(C)c(C(=O)OCC(=O)Nc2ccc(C)c(C)c2)s1,0,0,-,-,-,-
CC(=O)Nc1c(C)nn(-c2ccccc2)c1N1CCC(C(=O)Nc2ccccc2F)CC1,0,-,-,-,-,-
Cc1cc(C)cc(C(=O)OCC(=O)NCc2cccs2)c1,0,0,0,0,0,0
C/C(=N\Nc1ccc([N+](=O)[O-])cc1)c1ccco1,0,0,0,0,34,47
Cc1ccc2oc(=O)c3cnn(CC(=O)Nc4cc(-c5cccc(F)c5)no4)c3c2c1,0,0,0,0,0,0
CC(=O)N1CCC2(CCCN(c3ccccn3)C2)CC1,0,-,-,0,-,-
SMILES,TbPYK inhibitor,RE007 growth inh,LmPK inh,Giardia FBPA inh,Shiga inhibitor,Cycloheximide cs
CN(C)/C=N/c1ncc(C(=O)c2ccc3ccccc3c2)s1,0,0,0,0,0,33.4
O=S(=O)(Nc1c(S(=O)(=O)c2ccccc2)c2nc3ccccc3nc2n1C1CCCCC1)c1ccccc1,0,?,0,?,0,0
O=C(CCCN1CCN2CCCC2C1)c1ccc(F)cc1 (stereo unspecified),0,-,-,-,-,-
O=C(OCN1C(=O)c2ccccc2C1=O)C1CCCCC1,0,0,0,0,0,0
Cn1cc(/C=C2\SC(=O)N(c3ccccc3)C2=O)c2ccccc21,0,0,0,0,0,19
COc1cccc(/C=N/NC(=O)c2cnccn2)c1,0,0,0,0,86.0,75.4
O=C(CN1C(=O)c2ccccc2S1(=O)=O)Nc1ccon1,0,0,-,-,-,-
CCCCc1ccc(NC(=S)NN2CCOCC2)cc1,0,0,0,0,110.6,67.3
CS(=O)(=O)N1CCC2(CCCN(c3ncccn3)C2)CC1,0,-,-,0,-,-
